Sampled rows, rich in hits. Any-hit rate of the full collection: about 3.5%.
MITF primary: inhibitors of human MITF | O75030 | AlphaScreen MITF homodimerization, bead proximity signal | actives 0.91% (n = 650,000) | inhibition, % at 2.6 µM; in the data active = inhibition above about 50%;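 note: 0% = vehicle wells with protein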
Target sequence (O75030 whole entry, looked up): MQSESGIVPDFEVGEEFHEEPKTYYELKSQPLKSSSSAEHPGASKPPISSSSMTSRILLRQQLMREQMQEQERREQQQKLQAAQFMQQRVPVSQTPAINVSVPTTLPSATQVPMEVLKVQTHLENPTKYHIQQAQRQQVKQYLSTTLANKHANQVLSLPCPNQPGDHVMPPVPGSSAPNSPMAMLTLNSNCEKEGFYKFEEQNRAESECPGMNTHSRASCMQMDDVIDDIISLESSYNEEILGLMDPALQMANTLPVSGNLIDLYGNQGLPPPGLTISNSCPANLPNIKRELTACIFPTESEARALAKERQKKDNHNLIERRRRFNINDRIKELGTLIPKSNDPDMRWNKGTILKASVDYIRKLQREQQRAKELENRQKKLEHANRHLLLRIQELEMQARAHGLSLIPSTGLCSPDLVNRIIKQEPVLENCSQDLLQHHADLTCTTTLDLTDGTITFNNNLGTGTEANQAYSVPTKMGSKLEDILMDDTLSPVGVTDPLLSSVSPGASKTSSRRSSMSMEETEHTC
GPR151 activ: human GPR151 activation; PathHunter beta-arrestin GPR151 cells, luminescence; activation, % at 11.2 µM; actives 1% (n = 650,000); AID 1508602; in the data active = activation above about 4.9%;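 note: 0% = median of compound wells and 100% = cells with positive control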
FBW7 act: human FBW7 E3 ligase activation, primary screen; AlphaScreen FBW7–phospho-cyclin E peptide binding, activator screen; normalized activity (activation), % at 26.1 µM; Q969H0; actives 0.13% (n = 650,000); in the data active = normalized activity above about 1.9%;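 note: purified mutant Fbw7 with reduced substrate affinity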
TEAD-YAP inh: TEAD-YAP interaction inhibition. HEK-TIYL cells, TEAD-Gal4/YAP UAS-luciferase luminescence. inhibition, % at 9.12 µM. actives 1.4% (n = 640,000); in the data active = inhibition above about 32%;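 note: 0% = median of test compound wells and 100% = reference inhibitor wells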
* marks the source's active call; other numbers are inactive results.

SMILES	MITF primary	GPR151 activ	FBW7 act	TEAD-YAP inh
COc1cc(NC(=O)Nc2cccc(C(C)=O)c2)cc(OC)c1OC	6.4	4.2	-0.1	-0.2
COCC(=O)Nc1cc(C)nn1-c1ncnc2c1cnn2-c1cccc(Cl)c1	-5.5	-0.9	-0.1	-1.6
N#Cc1cccc(Cn2c(-c3nonc3N)nc3ccccc32)c1	15.3	-0.8	0.1	48.1*
Fc1cnc(N/N=C\c2ccc(-c3ccccc3)o2)nc1N1CCOCC1	7.3	-0.4	-0.1	-20.5
O=C(Nc1ccc2c(c1)N(C(=O)C1CCCO1)CC2)c1cc2ccccc2oc1=O (configuration not stated)	-4.7	-0.8	0.0	57.4*
COC(=O)c1ccc(/C=N/NC(=O)c2[nH]nc3c2CCc2ccccc2-3)cc1	18.3	-1.7	0.2	-1.2
COc1cc(CN2CCN(S(=O)(=O)c3ccccc3)CC2)cc(OC)c1OC	41.8	-0.2	-0.1	-5.2
COc1ccc(-n2c(=S)[nH]c3cc(C(=O)Nc4cccc(C)c4)ccc3c2=O)c(OC)c1	7.8	1.7	-0.1	47.8*
Cc1ccc(CN(C)S(=O)(=O)c2ccc3ccccc3c2)cc1	-4.4	2.3	0.2	9.5
Cc1nc2ccccc2nc1N/N=C/c1ccc(O)c(C)c1O	-0.9	-0.5	0.0	-13.9
O=C(c1ccc(Cl)cc1Cl)N1CCN(c2ccc(Nc3cccnc3)nn2)CC1	-28.1	0.4	-0.1	-1.5
Cc1cnc(C(=O)N2CCCC(CNC(=O)c3ccc(F)cc3)C2)cn1 (configuration not stated)	11.5	-0.4	0.0	-7.2
COc1ccc(N2C(=O)NC(=O)/C(=C/c3ccc(I)o3)C2=O)cc1	68.6*	-0.2	-0.3	0.0
CCC(=O)Nc1cc(NC(=O)CSc2nc(N)cc(N)n2)ccc1C	-1.8	-0.5	-0.1	3.2
C=CCN=c1scc(-c2ccco2)n1/N=C/c1ccc(O)c(O)c1O	2.8	-0.9	-0.6	54.8*
c1cnc(N2CCN(Cc3ccc4c(c3)CN(Cc3ccoc3)CCO4)CC2)nc1	-6.4	0.9	-0.4	8.5
COc1nc(-n2nc(C)cc2C)nc(-n2nc(C)cc2C)n1	21.9	-1.1	0.2	6.8
Cc1ccccc1N(CC(=O)NC1CCCCC1)C(=O)c1ccco1	23.9	-2.0	0.1	-7.3
Cc1ccc(/C=C2\SC(=S)N(NC(=O)c3ccc(O)cc3)C2=O)o1	54.1*	-1.9	-0.1	6.3
CC1=NN(c2nc3ccccc3o2)C(=O)/C1=C\N(C)C	3.7	-5.4	-0.4	92.4*
CCOc1ccc(Nc2nc(-c3sc(NC(=O)CC)nc3C)cs2)cc1	7.3	-1.7	0.0	47.7*
Cc1csc(=[N+](C)C23CC4CC(CC(C4)C2)C3)o1	3.0	0.7	0.0	0.5
COc1ccc(/C=N\Nc2cc(C)nc(-c3ccccc3O)n2)c(OC)c1	5.7	1.0	0.7	-5.0
COc1ccccc1-n1cc(CN2CCN3C(=O)[C@H](CO)NC(=O)[C@H]3C2)cn1	16.0	0.0	0.1	7.2
Nc1c(C(=O)c2ccc(Cl)cc2)sc2nc3c(cc12)CCCC3	10.8	0.2	0.1	8.6
SMILES	MITF primary	GPR151 activ	FBW7 act	TEAD-YAP inh
O=C(NC1CCCCCC1)/C(=C/c1ccco1)n1nnnc1-c1ccccc1	7.3	0.7	0.3	34.5*
CCOc1ccc2ccccc2c1/C=N/NC(N)=S	-16.7	-0.9	-0.1	40.3*
Cc1ccc(/C=C2/SC(=S)N(C(CCC(=O)O)C(=O)O)C2=O)o1 (configuration not stated)	54.8*	1.0	-1.7	-8.5
COc1ccc(NC(=O)CSC2=NC(C)(C)N=C2c2ccc(F)cc2)cc1	5.7	0.6	-0.1	7.3
COC(=O)CN(C)C1CCC(=O)N(Cc2cccc(Cl)c2)CC1 (configuration not stated)	4.2	1.8	0.0	-10.2
CCc1cccc(OC2OC3COC(C)(C)OC3C(O)C2NC(C)=O)c1 (configuration not stated)	0.2	-0.2	0.0	2.7
c1ccc(C2=NNC(=NC3CC3)SC2)cc1	-6.8	-10.3	-0.2	80.0*
Cc1cc(-n2sc(Cl)c(C)c2=O)ccc1Cl	-3.5	0.1	0.0	42.9*
COC(=O)c1c(C)oc2ccc(NS(=O)(=O)c3ccc(C)cc3)cc12	-0.6	0.8	0.0	56.2*
COC(=O)c1nnn(-c2nonc2N)c1C(C)(C)C	7.0	-0.1	0.0	-6.8
N#CC(C#N)=C(N)/C(C#N)=C/c1ccc(-c2cc(C(=O)O)cc(C(=O)O)c2)o1	62.6*	-0.9	-0.6	1.8
Cc1nn(C)c(C)c1CN(C)S(=O)(=O)c1ccc2ccccc2c1	-1.8	1.7	-0.1	56.3*
COc1ccc(-c2cncc3ccc(C(=O)NCc4ccccc4)nc23)cc1	-6.9	-1.2	-0.1	68.3*
CCOC(=O)c1c(NC(=O)/C(C#N)=C/c2cccnc2)sc(C)c1C	14.2	-0.4	2.0*	6.1
COc1ccc(-c2cnc3ccc(NCc4ccco4)nn23)c(OC)c1	-7.4	-0.6	-0.1	0.0
NC(=O)c1ccc(-c2nc(NCc3cccnc3)c3ncn(-c4ccccc4)c3n2)cc1	2.3	0.2	0.1	54.9*
O=C1CCCN1CCCNc1nc(NC2CCN(Cc3ccccc3)CC2)nc2c1ncn2-c1ccsc1	-5.0	0.2	-0.3	36.0*
O=C1CCCN1c1ccc(CSc2nc3c(sc4ncccc43)c(=O)n2Cc2ccccc2)cc1	-7.5	0.7	-0.1	10.5
O=C(CCC1CCCN(C(=O)CC2CCCCC2)C1)N1CCN(c2ccccn2)CC1 (configuration not stated)	2.0	0.5	-0.1	2.2
O=C1CCC(CCC(=O)N2CC3CCCC2C3)(Cc2ccco2)N1 (configuration not stated)	-3.2	-0.1	0.0	-6.7
N#Cc1cccc(-n2ncc3cc(Nc4ccccc4Cl)ccc32)c1	-14.6	-0.6	2.0*	-7.5
COc1ccc(N2C(=O)/C(=C\c3ccc([N+](=O)[O-])o3)C(=O)NC2=S)cc1	78.7*	-0.9	-0.2	5.2
COC(=O)c1cc(OC)c(OC)cc1NC(=S)Nc1ccccc1	1.9	-1.7	-0.2	1.2
COc1ccc(/C=C/C(=O)c2ccc(O)cc2)cc1	-17.3	-5.5	-0.1	55.3*
CNC(=O)c1cc(F)ccc1Nc1cc(Nc2ccc3c(c2)NC(=O)C3)ncc1C(F)(F)F	7.3	0.3	-0.2	39.0*
SMILES	MITF primary	GPR151 activ	FBW7 act	TEAD-YAP inh
COc1ccc(CCCC(=O)N/N=C/c2cccc(OC)c2O)cc1C	-6.7	-0.5	-0.2	42.3*
NC(=O)C1(N2CCCCC2)CCN(C(=O)c2cccc(-n3c(=S)[nH]c4cc(Cl)ccc4c3=O)c2)CC1	-6.2	-1.2	-0.1	-2.9
Nc1nc(NCCN2CCOCC2)cc(NCc2ccccc2)n1	8.7	3.7	0.4	24.7
Cc1cccc(NC(c2cccc(Cl)c2)c2ccc3cccnc3c2O)n1 (configuration not stated)	4.0	-1.4	-0.3	47.7*
OCCOCCN1CCN(Cc2cccc3ccccc23)CC1	5.7	0.8	0.0	-1.3
CCC(=O)Nc1ccc(C2=NNC(=NC3CC3)SC2)cc1	-2.0	-2.9	-0.1	50.8*
CCOC(=O)CCCN(Cc1ccc(F)cc1)S(=O)(=O)c1ccc(F)c(C)c1	13.5	3.2	0.1	4.9
O=C(c1cc(-c2ccc(O)cc2)on1)N1CCCCC1	4.2	-0.6	0.1	45.0*
